Where “and” joins values, the source holds several entries; their conditions need not be identical. Identical values can stand only once. Records with an inconclusive call do not appear. Calls of active or inactive are those of the source. Unless noted, calls come from the whole dose curve; as a rule, active = well fitted curve in the direction sought with a large enough effect in the repeat runs; inconclusive = weak or mixed curves; inactive = no such curve, though single readings can be large; an effect the other way counts as inactive or inconclusive.
Assays:
[1] = molecular target: Retinoic acid receptor RXR-alpha (Homo sapiens) (UniProt P19793); experiment: qHTS assay to identify small molecule agonists of the RXR signaling pathway (AID 1159527; calls by dose curve; note: nearly all actives have a fitted effect of over 35% in size)
Method in brief: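 qHTS of the Tox21 10K library in GeneBLAzer RXR-alpha HEK 293T cells carrying a beta-lactamase reporter […]; 16 hr treatment, 9-cis retinoic acid as agonist control, FRET read-out.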

[2] = qHTS assay to identify small molecule agonists of the RXR signaling pathway - cell viability counter screen (AID 1159529); note: series mostly up to about 77 µM; nearly all actives have a fitted effect of over 50% in size
Method in brief: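 Cell viability is measured by CellTiter-Glo luminescence, 30 min at room temperature, in wells already read for beta-lactamase. Engineered HEK 293T cells (RXR-alpha-UAS-bla) are dosed 16 hr at 37 C. Tetraoctyl ammonium bromide serves as positive control.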

[3] = qHTS assay to identify small molecule antagonists of the retinoid acid receptor (RAR) signaling pathway - cell viability counter screen (AID 1159551); note: nearly all actives have a fitted effect of over 35% in size
Method in brief: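 Luminescent ATP quantitation (CellTiter-Glo) gave cell viability in C3RL4 cells exposed to test chemicals for 6 h at 37 C alongside 1 uM final retinol.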

[4] = qHTS assay to identify small molecule antagonists of the retinoic acid receptor (RAR) signaling pathway (AID 1159552; note: nearly all actives have a fitted effect of over 50% in size)
Method in brief: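 Quantitative HTS in C3RL4 RARE-luciferase reporter cells. Compounds were added with 1 uM (final) retinol; luminescence was read after 6 hr.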

[5] = qHTS assay to identify small molecule agonists of the retinoic acid receptor (RAR) signaling pathway (AID 1159553)
Method in brief: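 Luminescence from a RARE-driven luciferase reporter in C3RL4 cells served as the read-out, measured after 30 min with detection reagent at room temperature. Compounds in DMSO were applied for 6 hr at 37 C following overnight seeding.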

[6] = qHTS assay to identify small molecule antagonists of the estrogen related receptor (ERR) signaling pathway from Tox21 library - cell viability counter screen (AID 1224834); note: nearly all actives have a fitted effect of over 30% in size
Method in brief: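 Fluorescence from CellTiter-Fluor gives the viability read-out, taken 30 min after reagent addition. Before that, ERR cells seeded 6 h earlier were incubated with compounds for 17.5 h at 37 C.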

[7] = molecular target: Luciferin 4-monooxygenase (Photinus pyralis) (UniProt P08659); experiment: qHTS assay to identify small molecule inhibitors of firefly luciferase (AID 1224835); note: nearly all actives have a fitted effect of over 25% in size; note: potency is the fitted concentration of half-maximal effect
Method in brief: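 Inhibition of purified Photinus luciferase is measured by luminescence. Substrate levels (D-luciferin, ATP) sit at their KM values. Each compound is tested in a concentration series.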

[8] = qHTS assay to identify small molecule agonists of the constitutive androstane receptor (CAR) signaling pathway - cell viability counter screen (AID 1224836); note: series mostly up to about 92 µM; nearly all actives have a fitted effect of over 45% in size
Method in brief: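 Counter screen multiplexed with the CAR reporter readout: HepG2 cells co-transfected with hCAR and the CYP2B6-2.2kb construct receive a 15-concentration compound series and 0.75 uM PK11195 (final), then CellTiter-Fluor fluorescence is read after 23 h.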

[9] = qHTS assay to identify small molecule antagonists of the constitutive androstane receptor (CAR) signaling pathway - cell viability counter screen (AID 1224837); note: series mostly up to about 92 µM; nearly all actives have a fitted effect of over 45% in size
Method in brief: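 HepG2-CYP2B6-hCAR cells, 2500/well, 4 hr pre-incubation; compound titration, 15 conc.; CITCO 50 nM final; 23 hr, 37 C/5% CO2; CellTiter-Fluor, fluorescence intensity.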

[10] = molecular target: Nuclear receptor subfamily 1 group I member 3 (Homo sapiens) (UniProt Q14994); experiment: qHTS assay to identify small molecule antagonists of the constitutive androstane receptor (CAR) signaling pathway (AID 1224838);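 note: HepG2 cells stably expressing hCAR with CYP2B6 luciferase reporter stimulated by CITCO; nearly all actives have a fitted effect of over 40% in size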
Method in brief: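 HepG2-CYP2B6-hCAR cells; 4 h pre-incubation; cpd (15 conc) + CITCO 50 nM final; 24 h, 37 C/5% CO2; ONE-Glo, luminescence.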

[11] = qHTS assay to identify small molecule antagonists of the estrogen related receptor signaling pathway with the pleiotropic PPARgamma coactivator (PGC) from Tox21 10K library - cell viability counter screen (AID 1224840; active = well fitted cell-killing curve with a large enough effect in the repeat runs, not every such curve was filed as active; note: nearly all actives have a fitted effect of over 40% in size)
Method in brief: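 PGC/ERR cells, 2,000/well; 6 h pre-incubation 37 C/5% CO2; cpd in DMSO via pin tool; 17.5 h 37 C; CellTiter-Fluor, 30 min; fluorescence.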

[12] = molecular target: Thyrotropin receptor (Homo sapiens) (UniProt P16473); experiment: qHTS assay to identify small molecule agonists of the thyroid stimulating hormone receptor (TSHR) signaling pathway (AID 1224843; calls by dose curve; note: nearly all actives have a fitted effect of over 45% in size)
Method in brief: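 HEK293 cells stably bearing the thyrotropin receptor were plated at 800 cells/well and challenged with compound (30 min, RT). Accumulated cAMP was quantified via cAMP-d2 competing for cryptate-tagged antibody.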

[13] = qHTS assay to identify small molecule agonists of the hypoxia (HIF-1) signaling pathway - cell viability counter screen (AID 1224844; calls by dose curve; note: nearly all actives have a fitted effect of over 50% in size)
Method in brief: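 ME-180 HRE-bla cells, 2,000/well, 0.5% dialyzed FBS; 5 hr settle, 17 hr compound at 37C/5% CO2; CCF4-AM reporter read first, then CellTiter-Glo luminescence after 30 min RT.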

[14] = qHTS assay to identify small molecule agonists of H2AX (AID 1224845; active = well fitted activation curve with a large enough effect in the signal ratio in the repeat runs, not every such curve was filed as active; the % refers to the signal ratio)
Method in brief: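 Phospho-H2AX Ser139 measured by HTRF (ex 320 nm; em 665 and 620 nm) after 24 hr antibody incubation. Compounds, 15 concentrations, 0.76% DMSO, were applied to CHO-K1 cells for 3hr at 37C before lysis.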

[15] = qHTS assay to identify small molecule agonists of the hypoxia (HIF-1) signaling pathway (AID 1224846; active = well fitted activation curve with a large enough effect in the signal ratio in the repeat runs, not every such curve was filed as active; the % refers to the signal ratio)
Method in brief: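 Cell line: CellSensor HRE-bla ME-180; 2,000 cells/well; 0.5% dialyzed FBS; 5 h preincubation; DMSO compound pin transfer; 17 h, 37C, 5% CO2; CCF4-AM added; bla FRET signal scored for activation.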

[16] = qHTS assay to identify small molecule agonists of H2AX - cell viability counter screen (AID 1224847; calls by dose curve; note: top concentration of the series differs between compounds; nearly all actives have a fitted effect of over 30% in size)
Method in brief: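 We seed wild-type CHO-K1 cells overnight, treat them for 3 hr at 37C with compounds in 15-concentration series, and quantify remaining viability by CellTiter-Glo luminescence.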

[17] = qHTS assay to identify small molecule antagonists of the estrogen related receptor signaling pathway with the pleiotropic PPARgamma coactivator (PGC) from Tox21 10K library (AID 1224841; call rule not given here; note: series mostly up to about 92 µM; actives are mostly falling curves and most rising ones were filed inactive; nearly all actives have a fitted effect of over 50% in size)
Method in brief: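 PGC/ERR cell line, 2,000 cells/well; 6 h pre-incubation 37 C/5% CO2; compounds (DMSO) pinned in; 18 h, 37 C; One-Glo, 30 min RT; luminescence.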

Measured: Potency

Sequence of Luciferin 4-monooxygenase (Photinus pyralis) (P08659 whole entry, looked up): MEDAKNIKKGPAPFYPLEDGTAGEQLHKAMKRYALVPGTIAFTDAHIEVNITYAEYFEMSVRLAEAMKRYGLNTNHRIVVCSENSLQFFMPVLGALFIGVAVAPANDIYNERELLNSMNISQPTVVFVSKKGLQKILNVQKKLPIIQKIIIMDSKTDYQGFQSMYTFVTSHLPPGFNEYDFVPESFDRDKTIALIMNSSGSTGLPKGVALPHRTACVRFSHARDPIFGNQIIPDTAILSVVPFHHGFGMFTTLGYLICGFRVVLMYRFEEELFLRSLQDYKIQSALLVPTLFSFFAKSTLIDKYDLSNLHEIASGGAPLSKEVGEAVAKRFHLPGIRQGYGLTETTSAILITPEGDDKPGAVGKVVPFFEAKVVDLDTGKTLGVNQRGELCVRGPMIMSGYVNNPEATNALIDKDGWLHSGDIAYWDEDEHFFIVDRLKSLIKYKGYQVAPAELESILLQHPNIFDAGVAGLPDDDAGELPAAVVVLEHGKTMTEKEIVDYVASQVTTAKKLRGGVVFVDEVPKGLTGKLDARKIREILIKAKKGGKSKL
Sequence of Retinoic acid receptor RXR-alpha (Homo sapiens) (P19793 whole entry, looked up): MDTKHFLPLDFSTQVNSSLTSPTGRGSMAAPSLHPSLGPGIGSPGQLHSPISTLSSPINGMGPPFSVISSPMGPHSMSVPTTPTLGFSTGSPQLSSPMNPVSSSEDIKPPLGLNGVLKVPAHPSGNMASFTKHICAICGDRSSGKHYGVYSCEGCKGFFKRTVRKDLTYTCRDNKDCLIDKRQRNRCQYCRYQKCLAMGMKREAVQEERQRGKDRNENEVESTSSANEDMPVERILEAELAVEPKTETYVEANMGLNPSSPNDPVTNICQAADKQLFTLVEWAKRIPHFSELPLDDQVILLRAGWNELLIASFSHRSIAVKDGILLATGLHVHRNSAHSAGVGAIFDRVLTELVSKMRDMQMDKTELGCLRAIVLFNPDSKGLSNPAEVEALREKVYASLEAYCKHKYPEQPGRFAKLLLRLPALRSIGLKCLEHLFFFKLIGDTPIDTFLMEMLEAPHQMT
Sequence of Nuclear receptor subfamily 1 group I member 3 (Homo sapiens) (Q14994 whole entry, looked up): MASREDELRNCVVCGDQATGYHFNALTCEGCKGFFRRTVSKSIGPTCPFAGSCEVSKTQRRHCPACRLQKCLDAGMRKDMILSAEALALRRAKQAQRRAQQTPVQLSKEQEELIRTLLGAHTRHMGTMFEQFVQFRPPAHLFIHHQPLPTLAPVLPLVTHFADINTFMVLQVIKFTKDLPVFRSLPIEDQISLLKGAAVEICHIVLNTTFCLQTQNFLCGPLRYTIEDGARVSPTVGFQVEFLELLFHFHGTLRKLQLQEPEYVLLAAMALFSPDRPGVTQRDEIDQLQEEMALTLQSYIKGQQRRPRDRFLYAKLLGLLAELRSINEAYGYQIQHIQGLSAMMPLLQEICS
Sequence of Thyrotropin receptor (Homo sapiens) (P16473 whole entry, looked up): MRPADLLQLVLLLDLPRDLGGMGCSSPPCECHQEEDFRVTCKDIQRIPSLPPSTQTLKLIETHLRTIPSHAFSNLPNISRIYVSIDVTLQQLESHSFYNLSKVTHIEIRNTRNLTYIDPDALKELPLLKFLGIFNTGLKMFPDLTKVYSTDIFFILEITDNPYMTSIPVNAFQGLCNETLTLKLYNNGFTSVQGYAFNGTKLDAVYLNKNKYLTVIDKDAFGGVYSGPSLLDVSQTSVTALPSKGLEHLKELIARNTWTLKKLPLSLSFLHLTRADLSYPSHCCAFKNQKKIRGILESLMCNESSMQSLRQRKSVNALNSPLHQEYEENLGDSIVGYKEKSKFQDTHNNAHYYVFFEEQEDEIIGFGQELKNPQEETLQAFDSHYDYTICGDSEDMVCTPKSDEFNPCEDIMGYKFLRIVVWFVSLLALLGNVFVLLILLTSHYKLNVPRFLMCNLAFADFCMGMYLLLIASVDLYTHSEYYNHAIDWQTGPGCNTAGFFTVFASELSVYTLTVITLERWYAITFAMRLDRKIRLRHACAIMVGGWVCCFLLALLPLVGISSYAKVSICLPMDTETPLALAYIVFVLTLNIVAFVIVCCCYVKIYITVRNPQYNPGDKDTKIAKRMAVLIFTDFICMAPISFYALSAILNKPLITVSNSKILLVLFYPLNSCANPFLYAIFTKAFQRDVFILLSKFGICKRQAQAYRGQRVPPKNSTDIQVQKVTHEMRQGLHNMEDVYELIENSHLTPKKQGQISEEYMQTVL

Cc1ccc(N(C)C)cc1
inactive: [1] | [2] | [3] | [4] | [5] | [6] | [7] | [8] | [9] | [10] | [11] | [12] | [13] | [14] | [15] | [16]

N[C@@H](Cc1cc(I)c(Oc2cc(I)c(O)c(I)c2)c(I)c1)C(=O)O
inactive: [1] | [2] | [3] | [4] | [5] | [6] | [7] | [8] | [9] | [10] | [11] | [17] | [12] | [13] | [14] | [16]

CCCCOC(=O)COc1ccc(Cl)cc1Cl
active: [7] 9.05 µM and 10 µM
inactive: [1] | [2] | [3] | [4] | [5] | [6] | [8] | [9] | [10] | [11] | [13] | [14] | [15] | [16]

C[C@H]1C[C@@H]2[C@H]([C@@H](O)C[C@@]3(C)[C@H]2CC[C@]3(O)C(=O)CO)[C@@]2(C)C=CC(=O)C=C12
inactive: [1] | [2] | [3] | [4] | [5] | [6] | [7] | [8] | [9] | [11] | [17] | [13] | [14] | [16]

Reference: PubChem BioAssay (Tox21)
